Assay outcomes deposited in PubChem by National Center for Advancing Translational Sciences (NCATS).
Sampled rows, rich in hits. Any-hit rate of the full collection: about 12%.
FMDV inh – antivirals against foot and mouth disease virus; Potency, µM (top dose mostly 57.9 µM), for inactives: at the top dose activity change, negative = inhibition, most hits filed as inhibitors; 410,000 compounds, 1.2% hits; FMDV antiviral cell-based qHTS; calls by dose curve; tested in HEK293T cells; further: read-out not given here; potency means the concentration at half of the fitted maximal effect; on the % scale 0 is the no-effect control and ±100 the full control effect; nearly all actives have a fitted effect of over 45% in size
Shiga toxin inh – blocks Shiga toxin action in Vero cells. Vero cells, Shiga toxin protein synthesis inhibition reporter. inhibition, % at 38.7 µM. 290,000 compounds, 9.2% hits; in the data active means inhibition mostly above about 28%, no sharp cut-off; inactive means mostly below about 43%; further: 0% is about no effect
Cycloheximide cs – counter-screen hit for Shiga toxin inhibitors, cycloheximide | max response, % | AID 2314 | cell reporter, cycloheximide protein synthesis inhibition counterscreen | 300,000 compounds, 12% hits; in the data active means max response mostly above about 13%, no sharp cut-off; inactive means mostly below about 14%; further: read at 38.3 µM for the half of the compounds with a filed dose; 0% is about no effect
Sm TGR inh – S. mansoni TGR enzyme inhibition; Q962Y6; purified TGR, DTNB reduction, TNB absorbance 405 nm; Potency, µM (series often up to 114 µM), without a hit: top-dose activity change, negative = inhibition, actives largely listed as inhibitors; 360,000 compounds, 3% hits; AID 485364; active means well fitted inhibition curve with a large enough effect; inconclusive means small, poorly fitted or top-dose-only effect; inactive means no such curve, though single readings can be large or run the other way; further: potency means the concentration at half of the fitted maximal effect; on the % scale 0 is the no-effect control and ±100 the full control effect; nearly all actives have a fitted effect of over 60% in size
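Kinetic colorimetric format: TGR-catalysed, NADPH-driven DTNB reduction monitored via TNB absorbance. Enzyme dispensed at 20 nM; compound exposure 15 min at room temperature before reaction start.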
The depositor's hits bear a star; ? = inconclusive; . = no result shown.

SMILES | FMDV inh | Shiga toxin inh | Cycloheximide cs | Sm TGR inh
CC(C)CCNc1nc2c(S(=O)(=O)c3ccc(Br)cc3)nnn2c2ccsc12 | -22.8% | . | . | 20.9%
Cc1ccc(NC(=O)C2CCCCC2)c(O)c1 | . | 40.5 | 20.9* | 5.5%
CN(C)c1ccc(-c2nc(NCc3cccnc3)c3ccccc3n2)cc1 | 35.5% | . | . | .
Cc1c(-c2nc(N)nc(Nc3ccccc3)n2)oc2ccccc12 | 32.1% | 77.5* | 39.1* | -2.0%
COc1ccc(-c2cc(C(F)(F)F)n3ncc(C(=O)NCc4ccco4)c3n2)cc1 | -8.8% | -20.2 | 4.9 | 44.7µM*
O=C(O)c1ccc(N=Cc2c(O)ccc3ccccc23)cc1 | -4.6% | . | 1.6 | ?
Cc1ccc2c(C)c(C(=O)Nc3ccc(S(=O)(=O)Nc4onc(C)c4C)cc3)oc2c1 | -11.0% | 88.6* | 55.2* | -18.0%
O=C(/C=C/c1cccs1)N1CCOCC1 | 7.3% | 25.6 | 0.2 | 0.5%
CCCn1nnc(NC(=O)c2ccc(Br)cc2)n1 | 67.7% | 98.8* | 44.8* | 3.5%
COc1cc(C(=O)NCc2ccc3c(c2)CCN3C(=O)c2ccc(Cl)cc2)cc(OC)c1OC | ? | . | . | 8.8%
CCCOc1ccc(C2C(C(=O)c3ccco3)=C(O)C(=O)N2CCCn2ccnc2)cc1OC (stereo not given) | 21.5% | . | . | .
C/C(Cn1cnc([N+](=O)[O-])n1)=N\NC(=O)c1ccc(F)cc1 | -5.2% | 40.5* | 25.4* | -1.6%
CN(CC(=O)Nc1ccc(N2CCOCC2)cc1)CC(=O)Nc1ccc(N2CCOCC2)cc1 | 0.0% | -7.2 | -0.4 | -0.6%
CCOc1ccc(-n2c(SCC(=O)Nc3cccc(Cl)c3)nc3c(oc4ccccc43)c2=O)cc1 | -1.0% | . | . | -1.5%
CCc1ccccc1NC(=O)c1cnccn1 | -12.9% | 1.1 | -1.5 | -6.8%
CC(C)c1ccc(-n2c(-c3ccccc3)c[n+]3c2CCc2ccccc2-3)cc1 | 11.2µM* | -3.9 | -1.3 | -16.9%
O=C(C1CCCN(S(=O)(=O)c2cccc3nonc23)C1)N1CCN(c2cccc(C(F)(F)F)c2)CC1 (stereo not given) | ? | . | . | 1.1%
O=C(NCc1cccs1)c1nc(-c2cccs2)no1 | 84.2% | 66.1* | 21.1* | 20.5%
CCn1c(/C=C/c2ccccc2C)nc2ccccc2c1=O | 2.0% | 51.3* | 19.0* | 4.4%
c1ccc(Sc2ncnc3c2oc2ccccc23)cc1 | 7.4% | 80.7* | 32.8* | 10.6%
Cc1[nH]c2ccccc2c1C(=O)CSC(=S)N1CCOCC1 | 0.0% | 83.8* | 16.7* | ?
Cn1cccc1C(=O)OCc1ccc(F)cc1 | 24.5% | 50.2 | 18.8* | -9.0%
COc1ccc(-c2c[n+]3c(n2-c2ccccc2)CCCCC3)cc1 | ? | -4.9 | 1.2 | 3.2%
COc1ccc(-c2cn(-c3ccc(OC)cc3)c3[n+]2-c2ccccc2CC3)cc1 | 15.8µM* | -4.5 | -1.4 | -9.8%
CC(C)OC(=O)c1nn2c(C(F)(F)F)cc(-c3ccc(Br)o3)nc2c1Br | -5.7% | -13.4 | -8.7 | 20µM*
SMILES | FMDV inh | Shiga toxin inh | Cycloheximide cs | Sm TGR inh
O=C(NCc1ccc2c(c1)OCO2)c1ccco1 | 20.6% | 13.4 | 10.4 | -11.0%
CCOc1ccc(CNC(=O)C2CCN(S(=O)(=O)N3CCCCC3)CC2)cc1 | -9.7% | . | . | -4.4%
OC1CCN(c2c3c(nc4cc(-c5cccc(F)c5)nn24)CCCC3)CC1 | . | 81.5 | 32.6* | 14.6%
CCCc1nn(C)c(C(=O)Nc2cccc(C)c2)c1Cl | 10.5% | 55.0* | 58.5* | -12.4%
CC(C)C[C@H](NC(=O)[C@H](CO)NC(=O)CNC(=O)[C@H](CCCCN)NC(=O)[C@H](CCCN=C(N)N)NC(=O)[C@H](C)NC(=O)[C@H](Cc1ccccc1)NC(=O)[C@@H](N)CCCN=C(N)N)C(=O)N[C@@H](CCCN=C(N)N)C(=O)N[C@@H](CCC(N)=O)C(=O)N[C@@H](CCCCN)C(=O)N[C@@H](CC(N)=O)C(=O)N[C@H](C(=O)O)C(C)C | . | -15.1 | 9.1 | .
C/C(=N\NS(=O)(=O)c1ccc([N+](=O)[O-])cc1)c1ccc(NC(=O)c2ccco2)cc1 | 164.8% | 77.7 | 24.7* | -18.6%
Cc1c(/C(O)=C2\C(=O)C(=O)N(CCN(C)C)C2c2ccccc2)cnn1-c1ccccc1 (stereo not given) | -5.8% | 110.9* | 49.9* | 12.6µM*
Cc1cccc(OCCCC(=O)Nc2ccc(N(C)C)cc2)c1 | 56.5% | 121.9* | 84.2* | 5.2%
CCCN(CCC)C(=O)Cn1c(=O)n(-c2ccc(CC)cc2)c(=O)c2ccc(C(=O)NCCc3ccccc3)cc21 | -17.4% | . | . | 8.3%
O=C(COc1ccccc1Cl)N(Cc1cccc(F)c1)C1CCS(=O)(=O)C1 (stereo not given) | 4.1% | . | . | -0.4%
Cc1ccc(/C=N/NC(=O)Cn2nccc2C)o1 | 9.2% | -2.7 | -3.0 | 9.9%
Cc1cc(Nc2ccc(N(C)C)cc2)n2ncnc2n1 | 13.7% | 97.7* | 43.5* | -4.8%
Cc1ccc(CNc2oc(-c3cccs3)nc2C#N)cc1 | . | 17.4 | 19.8 | -10.5%
C=CCN(c1ccccc1OC)S(=O)(=O)c1cccc(C(=O)OCC(=O)c2c(N)n(C)c(=O)n(C)c2=O)c1 | 39.8µM* | . | . | .
CC(C)(C)c1ccc(Cn2c(=N)n(CC(O)c3ccco3)c3ccccc32)cc1 (stereo not given) | 20µM* | -22.0 | -8.4 | .
CCOc1ccc(C(=O)c2cn(CC(=O)Nc3ccc(F)cc3)c3cc4c(cc3c2=O)OCCO4)cc1 | -5.9% | . | . | -3.6%
COc1ccc(OC)c(NC(=O)COCc2cc(-c3ccco3)on2)c1 | -2.9% | . | . | -1.8%
CCOC(=O)c1sc(NC(=O)Nc2ccccc2Cl)cc1C | -0.5% | 112.8* | 69.0* | -0.4%
Cc1ccc(N(Cc2cccs2)C(=O)COc2ccccc2[N+](=O)[O-])cc1 | 26.3% | . | . | -10.6%
COc1ccc(N2C(=O)[C@@H]3[C@H](C2=O)[C@H]2c4ccccc4C=CN2[C@@H]3C(=O)Nc2ccccc2)cc1 | 29.5% | -7.4 | 9.2 | 0.0%
COc1ccc(C(C)=O)cc1CSc1nc2cc(C(=O)O)ccc2c(=O)n1Cc1ccccc1 | -19.8% | -1.9 | -4.3 | 22.4µM*
CCOc1ccc(/C=N/NC2=NCCCCC2)cc1 | 2.6% | 27.0* | 19.5* | 0.7%
COc1ccc(C(Nc2ccccn2)c2c(NC(=O)c3ccco3)sc(C)c2C)cc1OC (stereo not given) | 10.2% | 25.6 | 22.3* | ?
COC(=O)c1coc(-c2ccc(C)cc2)c1C(=O)OC | 20.6% | 66.1* | 39.0* | -2.8%
Cc1ccc(NC2=CC(=O)C(=O)c3ccccc32)cc1 | -39.3% | 114.6* | 43.3* | -24.6%
SMILES | FMDV inh | Shiga toxin inh | Cycloheximide cs | Sm TGR inh
Cc1ccc(/C=N/NC(=O)Cn2nnc(N)n2)cc1 | 12.6% | -3.6 | -1.9 | 4.4%
CCCCc1nc2ccccc2n2c(-c3ccc(C)cc3)c3c(=O)n(C)c(=O)n(C)c3c12 | -3.8% | . | . | 9.0%
CCOC(=O)Cc1csc(NC(=O)c2cccs2)n1 | 4.4% | 29.7 | 23.9* | -24.6%
CCCOc1cccc(-c2nnc(N)s2)c1 | 45.8% | 43.6* | 22.5* | 6.9%
CCc1ccc(-c2cc(C(=O)N/N=C/c3ccccn3)[nH]n2)cc1 | 0.8% | 29.0 | 22.0 | -2.7%
CCOc1ccc(Oc2nc(NCC(C)C)nc(NC(C)(C)C)n2)nn1 | -0.7% | . | . | 8.6%
CCc1ccc(-n2c(=O)c3sc4ccccc4c3n(CC(=O)N3CCCC3)c2=O)cc1 | -11.9% | . | . | 1.2%
COc1ccccc1CNC(=O)C(=O)Nc1nccs1 | 42.4% | 50.2 | -2.1 | 44.7µM*
O=c1cc(-c2ccc(Cl)cc2)oc(=O)[nH]1 | -2.6% | -11.9 | 0.9 | -1.0%
O=C(CSc1ccccc1)N/N=C/c1ccccc1O | 24.7% | 45.7 | 25.1* | .
CC1(C)Cc2c(sc(NC(=O)Nc3ccccc3)c2C(N)=O)CO1 | 65.4% | 72.2 | 33.5* | 0.3%
CNC(=O)c1cc(C(=O)c2ccccc2Br)c[nH]1 | -6.6% | 7.0 | 7.2 | 0.5%
CCCCOc1ccc(C(=O)N/C(=C\c2ccc(Br)cc2)C(=O)NC2CCCCC2)cc1 | 4.8% | . | . | -1.7%
